This passage reports inhibition results from PubChem BioAssay AID2732 (Emory University Molecular Libraries Screening Center, 2010).

Values joined by “and” are separate entries in the source; they are usually repeats but may differ in a detail not shown here. Equal values may be shown once. Screen size: about 220,000 compounds; about 8,200 (3.7%) were called active. This excerpt belongs to a sample that is enriched for actives. A number with no mark means an inactive call.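 The calls were made as follows: active = compounds that reduced the stress-induced luciferase reporter signal by more than about 70% of percent inhibition (limit read from the data); inactive = the rest.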

This assay is described as follows: inhibitors of CHOP promoter induction, primary screen, cell-based, unfolded protein response, luciferase reporter (AID 2732).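 Also: 0% = tunicamycin plus vehicle and 100% = wells without tunicamycin.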 Particulars: CHO-K1 CHOP-promoter luciferase, tunicamycin-induced, 15-18 h; at 10 µM; hits give high values.
For `CC(=O)Nc1ccc(C(=O)/C=C/c2ccc[nH]2)cc1`, the inhibition was -14.3%.

Turning to `Cc1ccc2nc(NC(=O)C3CCN(S(=O)(=O)c4ccc5c(c4)oc(=O)n5C)CC3)sc2c1`, the inhibition is 80.1% (active).

In the case of `Oc1[nH]c2ccc(Br)cc2c1N=Nc1nn[nH]n1`, the inhibition was -5.13%.

With `Cc1ccc(-n2c(SCC(=O)Nc3ncc(Cl)cc3Cl)nc3ccccc32)cc1`, the inhibition is 49.5%.

With `C=CCNC(=S)N1CCc2[nH]c3ccccc3c2C1`, the inhibition is 0.96%.

Consider `CCc1nnc(NS(=O)(=O)c2ccc(N=Cc3c(C)[nH]n(-c4ccc(C)cc4)c3=O)cc2)s1`, for which the inhibition is -15.8%.

Turning to `CCOc1ccccc1C1C(C(=O)OC)=CN(C)C=C1C(=O)OC`, the inhibition was 2.4%.

For the compound `O=S(=O)(c1ccc(F)cc1)N1CCN(Cc2ccccc2C(F)(F)F)CC1`, the inhibition is 88% (active).

As to `O=C1C(Cc2ccc(O)cc2)NC(=S)N1Cc1ccccc1` (stereo not given), the inhibition is -7.09%.

As for `CCC(C)Cn1c(O)cc2nn(-c3nc4ccccc4s3)c(=O)c-2c1C` (stereo not given), the inhibition is 83.7% (active).

On to `COc1ccc2c(c1)C(C)=CC(C)(C)N2C(=O)CNCc1ccc2c(c1)OCO2`, for which the inhibition is 73.7% (active).

For the compound `CN(c1ccccn1)c1ncnc2[nH]ncc12`, the inhibition was 16.3%.

`C/C(CC(C)C)=N\Oc1nc(C)cc(C)n1`: the inhibition is -11.9%.

On to `CCOc1cc(/C=C(/C#N)c2ccc(Cl)cc2)cc(Cl)c1OCC(=O)O`, for which the inhibition is 87.8% (active).

Take `COc1cccc(/C=N/NC(=O)c2cccc([N+](=O)[O-])c2)c1OS(=O)(=O)c1ccc(C)cc1`: the inhibition was 0.84%.

As for `CC(=O)c1ccc(NC(=O)C2CC(=O)Nc3nc4ccccc4n32)cc1` (stereo not given), the inhibition is -5.45%.

For the compound `Cc1ccc(NC(=O)CC(=O)Nc2ccc(C)cc2)cc1`, the inhibition is 20.6%.

Regarding `COc1ccc(C(C)=O)cc1COc1ccc(Cl)c(C)c1`, the inhibition is 5.12%.

Take `Cc1ccc2c(c1)nnc1nnc(SCC(=O)O)n12`: the inhibition is 3.13%.

In the case of `NC(=O)C1=C[C@@H](c2csc3ccccc23)C[C@@H](OCc2ccc(CO)cc2)O1`, the inhibition is 36.3%.

As for `CC(NC(=S)Nc1ccccc1)C(c1cccs1)N1CCOCC1` (stereo not given), the inhibition was -3.16%.

As to `CSc1nnnn1-c1c(C)cc(C)cc1C`, the inhibition was 3.56%.

On to `COc1cc(/C=C(\C#N)C(=O)Nc2ccc3ccccc3c2)c([N+](=O)[O-])cc1OC`, for which the inhibition is -24.5%.

`O=C(Nc1ccc(S(=O)(=O)N2CCOCC2)cc1)c1ccc2ncsc2c1`: the inhibition is 2.87%.

Consider `CSc1nnc(-c2ccc(C(F)(F)F)cn2)o1`, for which the inhibition is -2.28%.

With `N#CCc1ccc(OC(=O)c2cccnc2)cc1`, the inhibition is 12.3%.

On to `Cc1ccc(C(=O)Cn2cc([N+](=O)[O-])nc2C)cc1`, for which the inhibition was 2.6%.

With `Cc1ccc(Cn2c(NC(=O)c3ccco3)nc3ccccc32)cc1`, the inhibition was 80.3% (active).

For the compound `OC(c1ccccc1)C(CN1CCOCC1)c1ccccc1` (stereo not given), the inhibition was 9.34%.

`C[C@@H](NC(=O)OC(C)(C)C)c1nnc(S(=O)(=O)Cc2ccccc2)o1`: the inhibition was 86.2% (active).

Take `N#C/C(=C\N1CCOCC1)S(=O)(=O)c1ccc(Cl)cc1`: the inhibition was 21.5%.

As for `CC1CC2=C(CC1/C=N/NC(N)=S)C(C)(C)CCC2` (stereo not given), the inhibition was 89.8% (active).

As to `O=C(Nc1cccc(C(F)(F)F)c1)c1cnccn1`, the inhibition was -10.5%.

Regarding `Cc1c(NC(=O)CN2C(=O)C(=O)N(Cc3ccccc3)C2=O)c(=O)n(-c2ccccc2)n1C`, the inhibition is -4.43%.

Turning to `O=C(O)CCn1c(O)c(C=C2N=c3ccccc3=N2)sc1=S`, the inhibition is 80.2% (active).

For the compound `COc1ccc(NS(=O)(=O)c2ccc(N3CCOCC3)c(NC(=O)c3ccccc3Br)c2)cc1`, the inhibition is -3.53%.

In the case of `Cc1cc(C(=O)OCC(=O)Nc2nccs2)c2ccccc2n1`, the inhibition is 23.3%.

`CCOC(=O)c1c(N)sc2c1CCCC2=O`: the inhibition is 4.68%.

For the compound `Fc1ccc(Nc2nnns2)cc1`, the inhibition was 3.88%.

With `CCOC(=O)C1=C(C)NC(=S)NC1c1cccs1` (stereo not given), the inhibition is 0.7%.

On to `CCOc1ccc2nc(Nc3nc4ccc(NC(C)=O)cc4s3)sc2c1`, for which the inhibition was 106% (active).

Regarding `CC(C)=CCC/C(C)=C/C(=O)O`, the inhibition is -11.9%.

Regarding `Cc1cc(C2=NNC(=Nc3ccc(S(=O)(=O)N4CCOCC4)cc3)SC2)c(C)n1CC1CCCO1` (stereo not given), the inhibition is 6.71%.

`O=C(Cc1cccc2ccccc12)NCCC1=CCCCC1`: the inhibition is 40.1%.

Turning to `O=C(NCc1csc(-c2cccs2)n1)C1CC1`, the inhibition was 21.8%.

Consider `CCN(CC)CCNCC(=O)Nc1ccc(Oc2ccccc2)cc1`, for which the inhibition is -16.4%.

As for `C=CCNC(=S)NNC(=O)c1cc(Cl)ccc1OC`, the inhibition is -7.01%.

In the case of `CCc1ccc(-c2nn(-c3ccccc3)cc2CSC(=N)N)cc1`, the inhibition is 103% (active).

Consider `CN(C)S(=O)(=O)c1ccc(NC(=O)COC(=O)c2n[nH]c3ccccc23)cc1`, for which the inhibition was 22.3%.

With `Cc1cccc(C(=O)NNC(=O)c2cccc([N+](=O)[O-])c2)c1`, the inhibition is 3.14%.

Take `Cc1ccc(C2(c3ccc(C)cc3)NC(=O)N(Cc3c(C)noc3C)C2=O)cc1`: the inhibition was 92.8% (active).

As to `COc1ccc(C(=O)Nc2ncc3c(n2)-c2ccccc2CC3)cc1`, the inhibition was -1.8%.

As for `O=C(Nc1ccc(C(=O)O)cc1)/C(=C/c1ccc([N+](=O)[O-])cc1)NC(=O)c1ccccc1`, the inhibition was -5.43%.

Turning to `CC(C)C(=O)Nc1ccc2oc(=O)ccc2c1`, the inhibition was 8.38%.

For `COc1ccc(NC(=O)C2=NNC(=O)CC2)cc1S(=O)(=O)N1CCCCC1`, the inhibition was 14.5%.

As for `O=C(Cc1ccc(Cl)c(Cl)c1)Nc1ccc(SC(F)F)cc1`, the inhibition is 88% (active).

As to `Cn1c2ccccc2c(=O)c2c(=O)n(Cc3ccco3)c(COc3ccccc3)nc21`, the inhibition is -34.3%.

For `CCOc1ccc(/C(O)=C2\C(=O)C(=O)N(c3ccc(OC)cc3)C2c2ccccc2[N+](=O)[O-])cc1` (stereo not given), the inhibition was -9.44%.

In the case of `Cc1ccc(/C=N/NC(=S)Nc2cccc(S(=O)(=O)N(C)C)c2)o1`, the inhibition was 36%.

Consider `O=C(Cn1cc(C(F)(F)F)ccc1=O)N/N=C/c1ccc(Cl)cc1Cl`, for which the inhibition is 104% (active).

Regarding `Oc1c(Br)cc(/C=N/NC(=S)NCC2CCCO2)cc1Br` (stereo not given), the inhibition is 22.4%.

Regarding `O=C(Nc1nccs1)C1CCN(S(=O)(=O)c2ccc(Cl)c(C(F)(F)F)c2)CC1`, the inhibition was 70.1% (active).

Consider `CCOC(=O)c1ccc(N2C(=O)CC(N(C)Cc3ccccc3)C2=O)cc1` (stereo not given), for which the inhibition was 40.7%.

For `Cc1cc(NC(=O)/C=C/C(=O)N(CC(=O)NC2CCCC2)c2ccc(F)cc2)no1`, the inhibition is -11.4%.

In the case of `CCOc1ccc2sc(NS(=O)(=O)c3ccc(N)cc3)nc2c1`, the inhibition was 5.24%.

`CC(C)(C)C1C/C(=C/c2ccco2)C(=O)/C(=C/c2ccco2)C1` (stereo not given): the inhibition is 108% (active).

In the case of `S=C(NCCc1ccccc1)NCc1ccccc1Cl`, the inhibition was 76.7% (active).

Turning to `COc1ccccc1N1CCN(C(=O)CSc2ncnc3c2cnn3-c2ccc(C)c(C)c2)CC1`, the inhibition is -4.74%.

Regarding `Cc1cc(-c2n[nH]c(=S)n2/N=C/C(Br)=C/c2ccccc2)n[nH]1`, the inhibition is 106% (active).

For the compound `O=[N+]([O-])c1ccc(N/N=C2/CCCCC2c2ccccn2)c([N+](=O)[O-])c1` (stereo not given), the inhibition was 80.1% (active).

`CCCCC(CC)CNC(=O)CCCCn1c(=O)[nH]c2ccsc2c1=O` (stereo not given): the inhibition is 10.3%.

As to `N#Cc1ccc(Oc2ccc(C(F)(F)F)cc2NC(=O)c2ccc(F)cc2)cc1`, the inhibition is 6.42%.

As for `COC(=O)c1ccc(C2C(Oc3ccccc3C)C(=O)N2CCc2ccc(OC)c(OC)c2)cc1` (stereo not given), the inhibition is 18.6%.

Regarding `CCCNc1c(N)c(=O)c1=O`, the inhibition was 3.2%.

Turning to `Cc1cccc(C)c1Nc1c(-c2ccccc2O)nc2ncccn12`, the inhibition was 6.71%.

In the case of `Cc1cccc(OCc2nnc(SCc3nc4cc(C(F)(F)F)ccc4c(=O)[nH]3)o2)c1`, the inhibition was 104% (active).

With `NNC(=O)COc1ccc(C2SCCS2)cc1`, the inhibition was 18.6%.

In the case of `O=C(c1ccc(=O)oc1)N1CCC(C(O)(c2ccccc2)c2ccccc2)CC1`, the inhibition is 18.9%.

In the case of `S=c1[nH]nc(-c2cc(-c3ccsc3)n[nH]2)n1-c1ccccc1`, the inhibition was 0.59%.

Turning to `O=C(c1ccc(CN2CCOCC2)cc1)N1CCN(c2ccccc2F)CC1`, the inhibition is -5.7%.

As to `CC(Sc1nc2c([nH]c3ccccc32)c(=O)n1C)c1ccccc1` (stereo not given), the inhibition was 94.8% (active).

For the compound `O=C(Cn1c[n+](CC(=O)c2ccc([N+](=O)[O-])cc2)cn1)c1ccc([N+](=O)[O-])cc1`, the inhibition was -15.2% and -12.2%.

Regarding `CC(C)C(=O)N1CCC2(CC1)Oc1ccc(F)cc1C(=O)C21CC(c2ccccc2)=NO1` (stereo not given), the inhibition is 19.9%.

Consider `CC(C)c1c(O)nc(SCCOc2ccc(Cl)cc2)[nH]c1=O`, for which the inhibition was 4.19%.

In the case of `Nc1nc(Nc2ccccc2)nc(NCCO)c1[N+](=O)[O-]`, the inhibition was -4.79%.

`CCOCCn1c(-c2ccccc2)nc2ccccc21`: the inhibition is 5.67%.

On to `C=C(C)C(=O)Nc1cccc(C2=NOC3(C2)C[C@H](C(N)=O)N(C(=O)C(c2ccccc2)c2ccccc2)C3)c1` (stereo not given in full), for which the inhibition is -8.97%.

For `O=C(Nc1ccc(S(=O)(=O)Nc2nccs2)cc1)c1cc(-c2ccncc2)nc2ccccc12`, the inhibition is 7.48%.

In the case of `COc1ccc(S(=O)(=O)Nc2ccc(O)c(Sc3nc4ccccc4s3)c2)cc1`, the inhibition was 13.3%.

As for `CCOC(=O)c1sc(=S)n(-c2cccc(OC)c2)c1N`, the inhibition is 7.44%.

Take `COc1ccc(CCNC(=O)c2ccco2)cc1`: the inhibition is 14.1%.

Turning to `Cc1cccc(NC(=O)Nc2nnc(-c3ccccc3)o2)c1`, the inhibition is -9.17%.

In the case of `CC1CCN(c2c(NCc3ccc(C(=O)NCc4ccccc4)cc3)c(=O)c2=O)CC1`, the inhibition was 1.88%.

For `O=C(CN1CCN(Cc2ccc(F)cc2Cl)C1=O)NCc1cccs1`, the inhibition is 5.73%.

On to `Fc1ccccc1/C=C1\CCCC2=C1Nc1ncnn1C2c1ccccc1F` (stereo not given), for which the inhibition is 108% (active).
